These results are taken from the supplement of paper PMC4709259.

SMILES strings stand for the structures. Counter-ions that a name gives are not always drawn. ± gives the standard deviation.

The test system of one assay is Jurkat. Kind of assay: mean cell size (FSC-A) relative to DMSO control (fraction of control); higher = larger cells. The note with it: 48 h. An outline of the steps:
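Jurkat cells at 600 cells/µl were incubated for 1 h and then treated for 48h with the Enzo Screen-Well FDA Approved Drug Library v2.0 at 25µM, with DMSO at 0.9% (v/v) final. Compounds that reduced counts below 20% of controls were retested in 10-fold dilutions down to 25nM. Cell count and mean cell size, taken as forward scatter area, were measured by flow cytometry relative to solvent-only controls. Each plate carried 6-12 controls, and values are means of 3 biological replicates.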
On to `CN(C)C(=N)NC(=N)N` [Metformin·HCl] (concentration: 25 µM), for which the mean cell size was determined as 0.954 ± 0.067.
Molecule `CCCC(=O)O[C@]1(C(=O)COC(C)=O)CC[C@H]2[C@@H]3C[C@H](F)C4=CC(=O)C=C[C@]4(C)[C@@]3(F)[C@@H](O)C[C@@]21C` [Difluprednate] (concentration: 25 µM) yielded a mean cell size of 0.935 ± 0.037.
Molecule `CC(=O)NCCCS(=O)(=O)O` [Acamprosate] (concentration: 25 µM) displayed a mean cell size of 1.05 ± 0.062.
Molecule `C[N+]1(C)[C@@H]2C[C@@H](OC(=O)C(O)(c3cccs3)c3cccs3)C[C@H]1[C@@H]1O[C@@H]12` [Tiotropium Bromide Monohydrate] (concentration: 25 µM) returned a mean cell size of 0.988 ± 0.036.
On the same count and under the same terms, the figure for `CCCC(CCC)C(=O)O` [Valproic Acid] (concentration: 25 µM) is 0.986 ± 0.028; for `NC[C@H]1CC[C@H](C(=O)O)CC1` [Tranexamic Acid] (concentration: 25 µM) it is 0.961 ± 0.051.
The same measure, in the same setting: under `CC(=O)O[C@H]1C(=O)[C@@]2(C)[C@H]([C@H](OC(=O)c3ccccc3)[C@]3(O)C[C@H](OC(=O)[C@H](O)[C@@H](NC(=O)c4ccccc4)c4ccccc4)C(C)=C1C3(C)C)[C@]1(OC(C)=O)CO[C@@H]1C[C@@H]2O` [Paclitaxel (Taxol)] (concentration: 25 nM) stands 1.07 ± 0.022; under `CC(=O)c1ccc(S(=O)(=O)NC(=O)NC2CCCCC2)cc1` [Acetohexamide] (concentration: 25 µM), 1.02 ± 0.063; under `CN(C)CC/C=C1/c2ccccc2COc2ccc(CC(=O)O)cc21` [Olopatadine] (concentration: 25 µM), 0.976 ± 0.029.
On the same count and under the same terms, under `COc1cc2nc(N(C)CCCNC(=O)C3CCCO3)nc(N)c2cc1OC` (stereo not given) [Alfuzosin] (concentration: 25 µM) stands 0.952 ± 0.029; under `CO[C@@]1(NC(=O)Cc2cccs2)C(=O)N2C(C(=O)O)=C(COC(N)=O)CS[C@@H]21` [Cefoxitin·Na] (concentration: 25 µM), 0.939 ± 0.031.
The molecule `COC(=O)C1=C(C)NC(C)=C(C(=O)OCC(C)C)C1c1ccccc1[N+](=O)[O-]` (stereo not given) [Nisoldipine] (concentration: 25 µM) showed a mean cell size of 1.09 ± 0.047.
`CC(=O)CC(c1ccccc1)c1c(O)c2ccccc2oc1=O` (stereo not given) [Warfarin·Na] (concentration: 25 µM) gave a mean cell size of 1.04 ± 0.051.
In turn, `Clc1ccc2nsnc2c1NC1=NCCN1` [Tizanidine·HCl] (concentration: 25 µM) showed a mean cell size of 1.01 ± 0.014.
On the same count and under the same terms, the figure for `COCC1=C(C(=O)OC(C)OC(=O)OC(C)C)N2C(=O)[C@@H](NC(=O)/C(=N\OC)c3csc(N)n3)[C@H]2SC1` (stereo not given in full) [Cefpodoxime Proxetil] (concentration: 25 µM) is 0.94 ± 0.021.

For another assay, the system named is Jurkat. As to the kind of experiment: cell count relative to DMSO control (fraction of control); higher = more cells (less growth inhibition). The note with it: 48 h.
`NNCCc1ccccc1` [Phenelzine Sulfate] (concentration: 25 µM) yielded a cell count of 0.882 ± 0.12.
Turning to `O=C1C(=O)c2ccccc2C(O)=C1C1CCC(c2ccc(Cl)cc2)CC1` (stereo not given) [Atovaquone] (concentration: 25 µM), the cell count was determined as 0.462 ± 0.039.
Molecule `O=C(O)P(=O)(O)O` [Foscarnet·Na (Sodium Phosphonoformate Tribasic Hexahydrate)] (concentration: 25 µM) came in with a cell count of 0.59 ± 0.027.
On the same count and under the same terms, the figure for `Cc1nnc(C(C)C)n1C1C[C@H]2CC[C@@H](C1)N2CC[C@H](NC(=O)C1CCC(F)(F)CC1)c1ccccc1` (stereo in doubt) [Maraviroc] (concentration: 25 µM) is 0.668 ± 0.062.
`CC(C)C(=O)Nc1ccc([N+](=O)[O-])c(C(F)(F)F)c1` [Flutamide] (concentration: 25 µM) gave a cell count of 0.329 ± 0.14.
Take `COc1ccc2cc(CCC(C)=O)ccc2c1` [Nabumetone] (concentration: 25 µM): the cell count is 0.888 ± 0.058.
In turn, `CSc1ccc2c(c1)N(CCC1CCCCN1C)c1ccccc1S2` (stereo not given) [Thioridazine·HCl] (concentration: 2.5 µM) gave a cell count of 0.646 ± 0.18.
In the case of `Cn1c(=O)c2c(ncn2CC(O)CO)n(C)c1=O` (stereo not given) [Dyphylline] (concentration: 25 µM), the cell count turned out to be 0.81 ± 0.037.
Still for that read-out and setting: under `OC[C@@H](O)[C@@H](O)[C@H](O)[C@H](O)CO` [Mannitol] (concentration: 25 µM) stands 0.977 ± 0.097; under `CC(=O)[C@]1(O)Cc2c(O)c3c(c(O)c2[C@@H](O[C@H]2C[C@H](N)[C@H](O)[C@H](C)O2)C1)C(=O)c1ccccc1C3=O` [Idarubicin·HCl] (concentration: 25 nM), 0.622 ± 0.11; under `Cn1cnc([N+](=O)[O-])c1Sc1ncnc2[nH]cnc12` [Azathioprine] (concentration: 25 µM), 0.782 ± 0.088.
For `CC(=O)Oc1cc2c(s1)CCN(C(C(=O)C1CC1)c1ccccc1F)C2` (stereo not given) [Prasugrel] (concentration: 25 µM), the cell count worked out at 0.831 ± 0.14.
Take `COCCCC/C(=N\OCCN)c1ccc(C(F)(F)F)cc1` [Fluvoxamine Maleate] (concentration: 25 µM): the cell count was 0.866 ± 0.083.
For `CC(=O)N1CCN(c2ccc(OCC3COC(Cn4ccnc4)(c4ccc(Cl)cc4Cl)O3)cc2)CC1` (stereo not given) [Ketoconazole] (concentration: 25 µM), the cell count was 0.564 ± 0.035.
In the case of `C[C@H]1C[C@@H]2[C@H]([C@@H](O)C[C@@]3(C)[C@H]2CC[C@]3(O)C(=O)CO)[C@@]2(C)C=CC(=O)C=C12` [Methylprednisolone] (concentration: 25 µM), the cell count came out at 0.873 ± 0.025.
Still for that read-out and setting: under `Nc1ncn([C@@H]2O[C@H](CO)[C@@H](O)[C@H]2O)c(=O)n1` [Azacitidine] (concentration: 25 µM) stands 0.668 ± 0.11; under `CC(C)CN(C[C@@H](O)[C@H](Cc1ccccc1)NC(=O)O[C@H]1CO[C@H]2OCC[C@H]21)S(=O)(=O)c1ccc(N)cc1` [Darunavir] (concentration: 25 µM), 0.62 ± 0.062.
For the molecule `Nc1nc(=O)n([C@@H]2CS[C@H](CO)O2)cc1F` [Emtricitabine] (concentration: 25 µM), the cell count is 0.581 ± 0.14.
For the molecule `COc1ccc([C@@H]2Sc3ccccc3N(CCN(C)C)C(=O)[C@@H]2OC(C)=O)cc1` [Diltiazem·HCl] (concentration: 25 µM), the cell count worked out at 0.359 ± 0.13.
On the same count and under the same terms, under `OCCN(CCO)c1nc(N2CCCCC2)c2nc(N(CCO)CCO)nc(N3CCCCC3)c2n1` [Dipyridamole] (concentration: 25 µM) stands 0.652 ± 0.1.
Still for that read-out and setting: the figure for `N=C(N)NCCCC[C@@H]1NC(=O)CCSSC[C@@H](C(N)=O)NC(=O)[C@@H]2CCCN2C(=O)[C@H](Cc2c[nH]c3ccccc23)NC(=O)[C@H](CC(=O)O)NC(=O)CNC1=O` [Eptifibatide] (concentration: 25 µM) is 0.933 ± 0.11; for `CC(C)n1c(/C=C/[C@H](O)C[C@H](O)CC(=O)O)c(-c2ccc(F)cc2)c2ccccc21` [Fluvastatin·Na] (concentration: 25 µM) it is 0.492 ± 0.12.
In turn, `CN(C)/N=N/c1[nH]cnc1C(N)=O` [Dacarbazine] (concentration: 25 µM) had a cell count of 0.836 ± 0.093.
Take `CC1(C)O[C@@H]2C[C@H]3[C@@H]4CCC5=CC(=O)CC[C@]5(C)[C@@]4(F)[C@@H](O)C[C@]3(C)[C@]2(C(=O)CCl)O1` [Halcinonide] (concentration: 25 µM): the cell count is 0.883 ± 0.12.
Molecule `C[C@]12CCC(=O)C=C1CC[C@@H]1[C@@H]2[C@@H](O)C[C@@]2(C)[C@H]1CC[C@]2(O)C(=O)CO` [Hydrocortisone] (concentration: 25 µM) came in with a cell count of 0.72 ± 0.092.
Molecule `CN(C)C(=N)NC(=N)N` [Metformin·HCl] (concentration: 25 µM) registered a cell count of 0.66 ± 0.18.
On the same count and under the same terms, under `CCCC(=O)O[C@]1(C(=O)COC(C)=O)CC[C@H]2[C@@H]3C[C@H](F)C4=CC(=O)C=C[C@]4(C)[C@@]3(F)[C@@H](O)C[C@@]21C` [Difluprednate] (concentration: 25 µM) stands 0.605 ± 0.14; under `CC(=O)NCCCS(=O)(=O)O` [Acamprosate] (concentration: 25 µM), 0.933 ± 0.097.
`C[N+]1(C)[C@@H]2C[C@@H](OC(=O)C(O)(c3cccs3)c3cccs3)C[C@H]1[C@@H]1O[C@@H]12` [Tiotropium Bromide Monohydrate] (concentration: 25 µM) had a cell count of 0.68 ± 0.051.
Consider `CCCC(CCC)C(=O)O` [Valproic Acid] (concentration: 25 µM), for which the cell count was found to be 0.728 ± 0.029.
In turn, `NC[C@H]1CC[C@H](C(=O)O)CC1` [Tranexamic Acid] (concentration: 25 µM) yielded a cell count of 0.542 ± 0.14.
Regarding `CC(=O)O[C@H]1C(=O)[C@@]2(C)[C@H]([C@H](OC(=O)c3ccccc3)[C@]3(O)C[C@H](OC(=O)[C@H](O)[C@@H](NC(=O)c4ccccc4)c4ccccc4)C(C)=C1C3(C)C)[C@]1(OC(C)=O)CO[C@@H]1C[C@@H]2O` [Paclitaxel (Taxol)] (concentration: 25 nM), the cell count is 0.4 ± 0.048.
In turn, `CC(=O)c1ccc(S(=O)(=O)NC(=O)NC2CCCCC2)cc1` [Acetohexamide] (concentration: 25 µM) yielded a cell count of 0.723 ± 0.068.
In the case of `CN(C)CC/C=C1/c2ccccc2COc2ccc(CC(=O)O)cc21` [Olopatadine] (concentration: 25 µM), the cell count was 0.929 ± 0.1.
`COc1cc2nc(N(C)CCCNC(=O)C3CCCO3)nc(N)c2cc1OC` (stereo not given) [Alfuzosin] (concentration: 25 µM) displayed a cell count of 0.41 ± 0.14.
Still for that read-out and setting: the figure for `CO[C@@]1(NC(=O)Cc2cccs2)C(=O)N2C(C(=O)O)=C(COC(N)=O)CS[C@@H]21` [Cefoxitin·Na] (concentration: 25 µM) is 0.89 ± 0.037.
As to `COC(=O)C1=C(C)NC(C)=C(C(=O)OCC(C)C)C1c1ccccc1[N+](=O)[O-]` (stereo not given) [Nisoldipine] (concentration: 25 µM), the cell count amounted to 0.342 ± 0.015.
The molecule `CC(=O)CC(c1ccccc1)c1c(O)c2ccccc2oc1=O` (stereo not given) [Warfarin·Na] (concentration: 25 µM) yielded a cell count of 0.708 ± 0.045.
As for `Clc1ccc2nsnc2c1NC1=NCCN1` [Tizanidine·HCl] (concentration: 25 µM), the cell count came to 0.771 ± 0.054.
`COCC1=C(C(=O)OC(C)OC(=O)OC(C)C)N2C(=O)[C@@H](NC(=O)/C(=N\OC)c3csc(N)n3)[C@H]2SC1` (stereo not given in full) [Cefpodoxime Proxetil] (concentration: 25 µM) had a cell count of 0.872 ± 0.045.
